Experimental data from PubChem BioAssay (NCI).
The panel holds about 83,000 compounds, 20% with a hit somewhere; the sample as a whole holds those more often.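 Single-dose data. Exposure time 48 hours. Values below 10 considered active.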 Unmarked numbers belong to inactive results. The source made the active and inactive calls.

The compounds below were run on DU-145 prostate (assay: NCI-60 one-dose screen, 48 h (100 = growth as untreated, 0 = no growth, -100 = all killed)). Details: 10 µM unless noted.
`CC1(C)C(N(O)C(=O)Nc2ccc(Cl)cc2)N(c2ccc(Cl)cc2)C(=O)N1CC(=O)N/N=C/C=C/c1ccc([N+](=O)[O-])o1` (stereo not drawn) showed a growth of 12.5%.
Compound `Oc1ccc(-c2cnc(-c3ccccc3)[nH]2)c(O)c1` has a growth of 157%.
In the case of `NC(N)=N/N=C\c1cccc(OCc2ccccc2)c1`, the growth was 101%.
Compound `CCCCn1c(-c2ccc(F)cc2)nc2cc(OC)c(OC)cc2c1=O` has a growth of 111%.
For `O=C(Nc1ccccc1)C(CCCCN1C(=O)c2ccccc2C1=O)N1C(=O)c2ccccc2C1=O` (stereo not drawn), the growth was 95.4%.
With `Cc1[nH]n(C(=O)c2ccncc2)c(=O)c1N=Nc1ccc(O)c(C(=O)O)c1` the growth was 132%.
With `COc1cc2c(cc1OC)C(=O)OC2` the growth was 109%.
`Cc1cc2nc3c(=O)[nH]c(=O)nc-3n(CC=O)c2cc1C` was tested, and the growth was 116%.
`COC(=O)C1(C)COP(=O)(NC23CC4CC(CC(C4)C2)C3)OC1` (stereo not drawn) showed a growth of 95.4%.
`Cc1nc([C@H]2CC[C@H]3[C@@H]4CCC5=CC(=O)CC[C@]5(C)[C@H]4CC[C@]23C)cs1` showed a growth of 99.7%.
In the case of `O=C1OCC2=C1C(c1cccc(Br)c1)c1cc3c(cc1N2CCO)OCCO3` (stereo not drawn), the growth was -30.9% (active).
In the case of `C=CCn1c(SCC(=O)Nc2ccc(C(=O)/C=C/c3ccc(Cl)cc3)cc2)nnc1-c1ccc(Cl)cc1`, the growth was 100%.
With `CCc1ccc2c(c1)N(CCO)C1=C(C(=O)OC1)C2c1cccc(Cl)c1` (stereo not drawn) the growth was 11.3%.
For `COc1ccc2c(c1)N(CCO)C1=C(C(=O)OC1)C2c1cccc(Br)c1` (stereo not drawn), the growth was -27.2% (active).
In the case of `COC(=O)c1cc2oc(/C=N/NC(=O)c3cc4oc(-c5cccc(C(F)(F)F)c5)cc4[nH]3)cc2n1Cc1ccccc1`, the growth was 111%.
Compound `CCCCCCCCCCC(C(O)c1ccccc1)N1CCCCC1` (stereo not drawn) has a growth of 64.5%.
`CC(=O)[C@@]1(O)[C@H](C)C[C@H]2[C@@H]3C=C(C)C4=Cc5c(cnn5-c5ccccc5)C[C@]4(C)[C@H]3[C@@H](O)C[C@@]21C` was tested, and the growth was 54.6%.
For `CCOc1c(C#N)c2c(N)ncnc2n1C1OC(CO)C(O)C1O` (stereo not drawn), the growth was -10.5% (active).
In the case of `CCNS(=O)(=O)c1ccc(C)cc1`, the growth was 96.5%.
Compound `COc1ccc(C2C3=C(COC3=O)N(CCO)c3cc(OC)c(OC)cc32)cc1` (stereo not drawn) has a growth of 113%.
Compound `CCCCN(CCCC)CCC(=O)c1ccc(OC)c2ccccc12` has a growth of 79.4%.
`Cc1ccccc1CNc1ncnc2[nH]ncc12` gave a growth of 103%.
Compound `O=C1OC(c2ccc(-c3ccccc3)cc2)=C/C1=C/c1c(Cl)cccc1Cl` has a growth of 96.3%.
`NC(N)=N/N=C\c1ccc(OCc2ccccc2)cc1` gave a growth of 87.4%.
For `Fc1ccc(-c2nnc(N3CCOCC3)c3ccccc23)cc1`, the growth was 104%.
For `CC1=NN(c2cccc(S(N)(=O)=O)c2)C(=O)C1`, the growth was 100%.
`CCc1ccc2c(c1)N(CCO)C1=C(C(=O)OC1)C2c1cccc(Br)c1` (stereo not drawn) showed a growth of 12%.
`Fc1ccc2nc(-c3ccc(-c4noc(-c5ccc(Cl)cc5)n4)cc3)[nH]c2c1` gave a growth of 98.5%.
Work on `Cc1cccc(C(=O)O)n1` yielded a growth of 116%.
Work on `COc1ccc(Nc2ncccc2C(=O)NCc2cn(Cc3cc(OC)cc(OC)c3)nn2)cc1` yielded a growth of 95.2%.
With `CN(C)c1ccc(C(c2ccccc2)c2ccc(N(C)C)cc2)cc1` the growth was 101%.
With `COc1ccc(/C=C2\CCCC3=C2N=C2SC(C)=NN2C3c2ccc(OC)c(OC)c2)cc1OC` (stereo not drawn) the growth was 16.1%.
`Cn1c(=O)c2[nH]c(Cc3ccc4c(c3)OCO4)nc2n(C)c1=O` gave a growth of 115%.
`O=C1OCC2=C1C(c1ccc(Cl)c(Cl)c1)c1cc3c(cc1N2CCO)CCC3` (stereo not drawn) was tested, and the growth was 7.85% (active).
Compound `COc1cc(C2C=C(C)N=C3SC=NN32)cc(OC)c1OC` (stereo not drawn) has a growth of 115%.
For `Cc1cc(O)ccc1C1=NN(c2ccc(S(N)(=O)=O)cc2)C(=O)CC1`, the growth was 89.9%.
For `NC(=Nc1ccccc1)SCCCSC(N)=Nc1ccccc1`, the growth was 95.7%.
With `CC(=O)Nc1ccc(Cl)cc1Cl` the growth was 111%.
`NS(=O)(=O)c1ccc(N2N=C(c3ccc(Br)cc3)CC2c2cn(-c3ccccc3)nc2-c2ccc(Cl)cc2)cc1` (stereo not drawn) gave a growth of 94.7%.

These compounds were tested on K-562 leukemia in the same assay as above. Details: 10 µM unless noted.
Work on `CC1(C)C(N(O)C(=O)Nc2ccc(Cl)cc2)N(c2ccc(Cl)cc2)C(=O)N1CC(=O)N/N=C/C=C/c1ccc([N+](=O)[O-])o1` (stereo not drawn) yielded a growth of 13.1%.
`Oc1ccc(-c2cnc(-c3ccccc3)[nH]2)c(O)c1` showed a growth of 94.7%.
In the case of `NC(N)=N/N=C\c1cccc(OCc2ccccc2)c1`, the growth was 27.1%.
Compound `CCCCn1c(-c2ccc(F)cc2)nc2cc(OC)c(OC)cc2c1=O` has a growth of 85.5%.
`O=C(Nc1ccccc1)C(CCCCN1C(=O)c2ccccc2C1=O)N1C(=O)c2ccccc2C1=O` (stereo not drawn) gave a growth of 82.8%.
`Cc1[nH]n(C(=O)c2ccncc2)c(=O)c1N=Nc1ccc(O)c(C(=O)O)c1` was tested, and the growth was 91.1%.
`COc1cc2c(cc1OC)C(=O)OC2` was tested, and the growth was 118%.
With `Cc1cc2nc3c(=O)[nH]c(=O)nc-3n(CC=O)c2cc1C` the growth was 96%.
Compound `COC(=O)C1(C)COP(=O)(NC23CC4CC(CC(C4)C2)C3)OC1` (stereo not drawn) has a growth of 106%.
`Cc1nc([C@H]2CC[C@H]3[C@@H]4CCC5=CC(=O)CC[C@]5(C)[C@H]4CC[C@]23C)cs1` showed a growth of 18%.
`O=C1OCC2=C1C(c1cccc(Br)c1)c1cc3c(cc1N2CCO)OCCO3` (stereo not drawn) gave a growth of 17.5%.
`C=CCn1c(SCC(=O)Nc2ccc(C(=O)/C=C/c3ccc(Cl)cc3)cc2)nnc1-c1ccc(Cl)cc1` showed a growth of 72.5%.
In the case of `CCc1ccc2c(c1)N(CCO)C1=C(C(=O)OC1)C2c1cccc(Cl)c1` (stereo not drawn), the growth was 13.3%.
In the case of `COc1ccc2c(c1)N(CCO)C1=C(C(=O)OC1)C2c1cccc(Br)c1` (stereo not drawn), the growth was 13.6%.
`COC(=O)c1cc2oc(/C=N/NC(=O)c3cc4oc(-c5cccc(C(F)(F)F)c5)cc4[nH]3)cc2n1Cc1ccccc1` gave a growth of 91.3%.
With `CCCCCCCCCCC(C(O)c1ccccc1)N1CCCCC1` (stereo not drawn) the growth was 3.31% (active).
With `CC(=O)[C@@]1(O)[C@H](C)C[C@H]2[C@@H]3C=C(C)C4=Cc5c(cnn5-c5ccccc5)C[C@]4(C)[C@H]3[C@@H](O)C[C@@]21C` the growth was -60.9% (active).
`CCOc1c(C#N)c2c(N)ncnc2n1C1OC(CO)C(O)C1O` (stereo not drawn) was tested, and the growth was 0.169% (active).
With `CCNS(=O)(=O)c1ccc(C)cc1` the growth was 105%.
With `COc1ccc(C2C3=C(COC3=O)N(CCO)c3cc(OC)c(OC)cc32)cc1` (stereo not drawn) the growth was 82.5%.
`CCCCN(CCCC)CCC(=O)c1ccc(OC)c2ccccc12` showed a growth of 67.1%.
For `Cc1ccccc1CNc1ncnc2[nH]ncc12`, the growth was 46.8%.
`O=C1OC(c2ccc(-c3ccccc3)cc2)=C/C1=C/c1c(Cl)cccc1Cl` showed a growth of 89.5%.
In the case of `NC(N)=N/N=C\c1ccc(OCc2ccccc2)cc1`, the growth was 36%.
For `Fc1ccc(-c2nnc(N3CCOCC3)c3ccccc23)cc1`, the growth was 99%.
Work on `CC1=NN(c2cccc(S(N)(=O)=O)c2)C(=O)C1` yielded a growth of 99.4%.
`CCc1ccc2c(c1)N(CCO)C1=C(C(=O)OC1)C2c1cccc(Br)c1` (stereo not drawn) was tested, and the growth was 14.8%.
`Fc1ccc2nc(-c3ccc(-c4noc(-c5ccc(Cl)cc5)n4)cc3)[nH]c2c1` gave a growth of 92.5%.
For `Cc1cccc(C(=O)O)n1`, the growth was 102%.
With `COc1ccc(Nc2ncccc2C(=O)NCc2cn(Cc3cc(OC)cc(OC)c3)nn2)cc1` the growth was 84.3%.
`CN(C)c1ccc(C(c2ccccc2)c2ccc(N(C)C)cc2)cc1` gave a growth of 73.4%.
Compound `COc1ccc(/C=C2\CCCC3=C2N=C2SC(C)=NN2C3c2ccc(OC)c(OC)c2)cc1OC` (stereo not drawn) has a growth of 14.5%.
Work on `Cn1c(=O)c2[nH]c(Cc3ccc4c(c3)OCO4)nc2n(C)c1=O` yielded a growth of 108%.
In the case of `O=C1OCC2=C1C(c1ccc(Cl)c(Cl)c1)c1cc3c(cc1N2CCO)CCC3` (stereo not drawn), the growth was 19.7%.
`COc1cc(C2C=C(C)N=C3SC=NN32)cc(OC)c1OC` (stereo not drawn) was tested, and the growth was 108%.
Compound `Cc1cc(O)ccc1C1=NN(c2ccc(S(N)(=O)=O)cc2)C(=O)CC1` has a growth of 15.7%.
`NC(=Nc1ccccc1)SCCCSC(N)=Nc1ccccc1` gave a growth of 75%.
`CC(=O)Nc1ccc(Cl)cc1Cl` showed a growth of 64.9%.
For `NS(=O)(=O)c1ccc(N2N=C(c3ccc(Br)cc3)CC2c2cn(-c3ccccc3)nc2-c2ccc(Cl)cc2)cc1` (stereo not drawn), the growth was 63%.
